From PubChem
Shown are actives, neighbours in structure and some others; about 4.2% of the full set was active somewhere.
CHOP inh: inhibitors of CHOP promoter induction, primary screen, cell-based, unfolded protein response, luciferase reporter. AID 2732, 2010. CHO-K1 CHOP-promoter luciferase, tunicamycin-induced, 15-18 h. inhibition, % at 10 µM. hit rate 3.8% among 220,000;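 active = compounds that reduced the stress-induced luciferase reporter signal by more than about 70% of percent inhibition, limit read from the data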
S1P4 antagonist: S1P4 receptor antagonists, primary screen, cell-based; Sphingosine 1-phosphate receptor 4 (Homo sapiens), O95977; S1P4-expressing cells, antagonist mode, reporter read-out; inhibition, % at 4.98 µM; hit rate 0.26% among 220,000; in the data active = inhibition above about 29%
Target sequence (O95977 whole entry, looked up): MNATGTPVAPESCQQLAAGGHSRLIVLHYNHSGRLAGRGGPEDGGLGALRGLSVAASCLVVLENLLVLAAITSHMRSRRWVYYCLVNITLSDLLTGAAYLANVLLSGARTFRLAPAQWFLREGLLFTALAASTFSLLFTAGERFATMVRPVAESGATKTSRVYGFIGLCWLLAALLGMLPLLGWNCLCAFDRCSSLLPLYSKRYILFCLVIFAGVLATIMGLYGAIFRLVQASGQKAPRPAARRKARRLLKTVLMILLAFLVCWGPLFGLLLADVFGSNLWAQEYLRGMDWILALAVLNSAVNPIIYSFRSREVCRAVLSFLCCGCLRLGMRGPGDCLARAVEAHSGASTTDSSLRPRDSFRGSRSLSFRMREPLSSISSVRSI
Hsp70 act: Hsp70 transcriptional activators, primary screen, cell-based, HeLa, Hsp70 promoter luciferase, luminescence, 10 µM; HeLa Hsp70 promoter luciferase reporter; scaled: vehicle 0, proteasome-inhibitor control 100%; activation, % at 10 µM; hit rate 0.04% among 200,000;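 active = activation above the mean across all tested compounds plus 3 SD, cutoff set per campaign, cut at about 5.5% in these data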
S1P4 ag: S1P4 receptor agonists, primary screen, cell-based; Sphingosine 1-phosphate receptor 4 (Homo sapiens), O95977; S1P4-expressing cell line, agonist reporter assay; activation, % at 4.98 µM; hit rate 0.35% among 220,000; AID 1509, 2009; in the data active = activation above about 11%
Large screens that a line does not name were inactive; ! = a repeat was not active.

CS(=O)(=O)c1ccc2nc(NC(=O)Nc3cccc(Cl)c3)sc2c1	CHOP inh 92.3
C=CCn1c(=NC(=O)c2cc(Cl)sc2Cl)sc2cc(S(N)(=O)=O)ccc21	none
O=C(CSc1nc2c(cnn2-c2ccccc2)c(=O)[nH]1)N1CCCCC1	none (no result: Hsp70 act)
CCN(CC)S(=O)(=O)c1ccc(Oc2ccccc2OC)cc1	none (no result: Hsp70 act)
O=c1oc2ccccc2cc1-c1nc2c(s1)CCc1ccccc1-2	none
CCOc1ccc(N(CC(=O)Nc2ccc(C)c(C)c2)S(=O)(=O)c2c(C)noc2C)cc1	CHOP inh 75.6
Cc1ccc(C)c(CSc2nnc([C@@H](N)C(C)C)o2)c1	none
CCC(C)n1cnc2c(c1=O)c1nc3ccccc3nc1n2-c1ccc2c(c1)OCCO2 (stereo unspecified)	CHOP inh 83
Cc1cccc(N2CC3=C(C2=O)C(c2ccccc2)NC(=O)N3C)c1 (stereo unspecified)	none
Cc1cc2cc(C)c(NCCNC(=O)c3ccccc3)nc2cc1C	CHOP inh 90
CCn1c(C)nc2cc(C(=O)OC(C(F)(F)C(F)F)C(F)(F)C(F)F)ccc21	CHOP inh 74.4
CCn1cc(C(=O)O)c(=O)c2cc(F)c(N3CCN(C(=S)NC(=O)c4ccc(Br)cc4)CC3)cc21	CHOP inh 73.2
CCOP(=O)(OCC)c1nc(-c2ccc(Cl)cc2)oc1NCc1ccccc1	CHOP inh 91.7
O=C(O)CCN=C1CCCc2ccccc2N1	none
CCN1/C(=C/c2ccc3cc(C)ccc3[n+]2CC)Sc2cc(C)ccc21	CHOP inh 82
O=C(CSc1nc2ccccc2o1)NCc1n[nH]c(=O)c2ccccc12	none
Cc1nnc(SCC(=O)Nc2ccccc2NC(=O)CSc2nnc(C)s2)s1	none
O=C(CSc1nnc(CNC(=O)C23CC4CC(CC(C4)C2)C3)n1-c1ccccc1)Nc1ccc(F)cc1	none
Cc1cc(/C=C2/NC(=O)N(Cc3ccccc3F)C2=O)c(C)n1C(C)C	CHOP inh 72
O=C(CNC(=O)C1CCCCC1)OCn1nnc2ccccc2c1=O	none
CCCCNC1=NCCS1	none
CC(C)CSc1nc(N2CCOCC2)c2c(c1C#N)CC(C)(C)SC2	none
O=c1cc(N2CCN(c3cccc(Cl)c3)CC2)[nH]c(=O)n1C1CCCCC1	CHOP inh 74
CCOC(=O)C1=C(C)NC(=O)C1(NC(=O)c1cccnc1)C(F)(F)F (stereo unspecified)	none
COc1ccc(OCCCn2c(=O)oc3ccccc32)cc1	none
O=C(CN1CCN(c2ccccc2)CC1)Nc1ccc(OCc2ccccc2)cc1	CHOP inh 86.1
COC(=O)c1c(NC(=O)c2ccc(Br)s2)sc2c1CCC2	none
CNc1cc(CSC)nc(SCc2ccc(Cl)cc2Cl)n1	CHOP inh 77
CCOC(=O)c1ccc(-c2ccc(/C=N/NC(=O)CN(c3cccc(C)c3)S(C)(=O)=O)o2)cc1	CHOP inh 79
Cc1ccc(S(=O)(=O)NCC(=O)Nc2ccc(C(F)(F)F)cc2)cc1	CHOP inh 92.1
O=C(OCC(=O)c1c[nH]c2ccccc12)c1cc2ccccc2cc1O	CHOP inh 73
CCCc1nc(SCC(=O)N2CCCc3ccccc32)c2c(=O)n(C)c(=O)n(C)c2n1	none
COc1ccccc1NC(=O)Cn1nnc(-c2ccccc2NC(=O)c2cnccn2)n1	CHOP inh 90
CCCCN1/C(=C/c2ccc3ccccc3[n+]2CC)Sc2ccccc21	CHOP inh 84
O=C(Nc1ccccc1F)c1ccc(CNS(=O)(=O)c2cccc(C(F)(F)F)c2)cc1	none
Cn1c(=O)c(C(=O)CN2CCCc3ccccc32)c(N)n(Cc2ccccc2)c1=O	CHOP inh 77
CC1CN(C(=O)c2ccc(C(=O)c3ccccc3)cc2)CC(C)O1 (stereo unspecified)	none
NC(=O)OCC(COC(N)=O)c1ccccc1	CHOP inh 97.0!
Cc1cc(OC(C)C)c2c(-c3ccccc3)cc(=O)oc2c1	CHOP inh 79
CC(C)(C)NC(=O)CSc1nc2ccc(NC(=O)CSc3nnc(N)s3)cc2s1	CHOP inh 70
S=C(NNc1ccc2ccccc2c1)NC1CCCCC1	CHOP inh 80.8
CCc1c(C(=O)Nc2ccncc2)csc1C	CHOP inh 71
O=C(O)c1ccc(N/N=C/c2ccc(F)c(F)c2)cc1	none
Cc1ccc(NCc2ccccc2OCc2ccccc2F)cc1	CHOP inh 85
O=C(Nc1ccc(Cl)c([N+](=O)[O-])c1)Nc1nc2ccccc2s1	CHOP inh 92.2 (no result: Hsp70 act)
COC(=O)CSc1c(-c2ccccc2)c2cc(Cl)ccc2[nH]c1=O	CHOP inh 79.9
Clc1cccc(Nc2ncnc3c2cnn3-c2ccccc2)c1	CHOP inh 98.8 (no result: S1P4 antagonist, Hsp70 act, S1P4 ag)
CCCSc1nc(N2CCOCC2)c2c(c1C#N)CC(C)(C)SC2	CHOP inh 78
COc1cc(/C=C/C(=O)c2ccc(Cl)s2)cc(OC)c1O	none
COC(=O)CCN(C(=O)C12CC3CC(CC(C3)C1)C2)c1ccccn1	none
COC(=O)c1cccc(N(C(=O)CNC(=O)c2ccco2)C(C(=O)NC2CCCC2)c2ccco2)c1 (stereo unspecified)	none
Cc1ccc2c(c1)c1c(n2CC(O)Cn2c(C)nc3ccccc32)C(=O)CCC1 (stereo unspecified)	none
CCCCCOC(=O)Cc1c(O)c2ccccc2n(C)c1=O	none
Cc1ccc(S(=O)(=O)N(CC(=O)N/N=C/c2ccco2)c2cc(Cl)cc(Cl)c2)cc1	CHOP inh 75
Cc1ccc(NC2=NCC(Cc3ccc(Br)cc3)S2)cc1 (stereo unspecified)	CHOP inh 74
COc1ccc(C)cc1N=Nc1ccc(O)c2ncccc12	CHOP inh 104.1
O=C1c2cccc3cccc(c23)C(=O)N1CC1CCN(CC(O)COCc2ccc3c(c2)OCO3)CC1 (stereo unspecified)	none
COc1ccc(CN2CCNC(=O)C2CC(=O)NCCSc2nccn2C)cc1OC (stereo unspecified)	none
COC(=O)c1c(C)n(-c2ccc(OC)cc2)c2ccc(O)cc12	CHOP inh 74.1
O=S(=O)(NC1CCCC1)c1cccc(S(=O)(=O)N2CCC(n3nnc4ccccc43)CC2)c1	none
O=C(Cn1cnc2sc(-c3ccccc3)cc2c1=O)NCCc1ccccc1	CHOP inh 73
O=C(OCC(=O)N1CCN(Cc2ccccc2)CC1)c1ccc(Cl)cc1	none
CC(C)c1ccc(/C=c2\sc3nc(-c4ccncc4)nn3c2=O)cc1	CHOP inh 71
CCCCN1C(=O)CC(C(=O)OCC)=C1C	none (no result: Hsp70 act)
CC1(C)Cc2c(c(-c3ccco3)nc3sc4c(NCC5CCCO5)ncnc4c23)CO1 (stereo unspecified)	CHOP inh 94.8
COc1ccc(-c2ccc(/C=C3/C(=N)N4C=CSC4=NC3=O)o2)c([N+](=O)[O-])c1	CHOP inh 82
O=C(O)Cn1nc(-c2ccccc2)oc1=O	none
